The record followed here is PubChem BioAssay.

Assay [1] is described as follows: antimalarial activity against Dd2 strain (AID 2302;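 active = growth inhibition above 50% at the single 2 µM test dose, taken to imply half-maximal potency below 2 µM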;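 also: 0% = DMSO untreated growth and 100% = chloroquine plus artemisinin killed control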). To be noted: P. falciparum Dd2 in RBCs, LDH growth readout, 72 h; at 2 µM; hits give high values.
A short description of assay [2]: HepG2 cytotoxicity, primary screen, cytotoxicity control for P. falciparum antimalarial project, cell-based, ATP luminescence (AID 2303;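 active = inhibition above 50%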;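 also: 0% = DMSO wells and 100% = digitonin-killed cells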). To be noted: HepG2 viability, 24-48 h, at 10 µM, hits give high values.
The target of assay [3] is L-lactate dehydrogenase (Plasmodium falciparum (isolate CDC / Honduras)) (UniProt Q27743). The experiment in a line: PfLDH activity inhibition – cell lysate, 3D7 strain, counter-screen for P. falciparum growth inhibition project (AID 2304).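 Also: 0% = vehicle and 100% = reference inhibitor.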 As to conditions: P. falciparum 3D7 crude extract, LDH APAD/NBT absorbance; at 2 µM; hits give high values. On the technique in general: A counterscreen serves to expose hits that act by an unwanted route or on another target.
Chain of L-lactate dehydrogenase (Plasmodium falciparum (isolate CDC / Honduras)) (Q27743 whole entry, looked up): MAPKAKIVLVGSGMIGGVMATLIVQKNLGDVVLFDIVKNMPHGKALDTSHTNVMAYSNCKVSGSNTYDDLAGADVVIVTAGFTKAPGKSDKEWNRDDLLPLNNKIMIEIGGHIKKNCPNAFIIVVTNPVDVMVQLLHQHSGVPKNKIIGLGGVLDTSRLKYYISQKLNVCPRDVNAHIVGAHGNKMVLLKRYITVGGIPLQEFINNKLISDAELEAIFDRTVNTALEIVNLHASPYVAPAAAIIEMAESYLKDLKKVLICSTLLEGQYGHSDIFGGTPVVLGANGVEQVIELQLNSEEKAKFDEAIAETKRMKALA

Assay [4] is described as follows: inhibition of 3D7 malaria parasite growth – strain 3D7 (AID 2306).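 Also: 0% = DMSO wells and 100% = chloroquine plus artemisinin control wells.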 To be noted: P. falciparum 3D7 erythrocytic growth, LDH absorbance, 72 h; at 2 µM; hits give high values.
Assay [5] addresses Calcium-dependent protein kinase 1 (Plasmodium falciparum (isolate 3D7)) (UniProt P62344). The experiment in a line: PfCDPK1 kinase inhibitors, biochemical, TCAMS library (AID 1159585; cut-off not given, nearly all actives have IC50 up to about 0.98 µM;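 also: inhibitors leave more ATP so luminescence rises with inhibition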). To be noted: recombinant PfCDPK1, Kinase-Glo ATP depletion luminescence.
Assay [6] has as its target Plasmodium falciparum protein kinase 6 (PK6, PF3D7_1337100) (UniProt Q8IDW1). The assay is described as follows: PfPK6 kinase inhibitors, biochemical, TCAMS library (AID 1159586). As to conditions: recombinant PfPK6, Kinase-Glo ATP depletion luminescence. (In general: Kinase-Glo measures the ATP left after a reaction by luminescence.)
For assay [7], the target named is Protein kinase 7 (PK7), Plasmodium falciparum 3D7 (PF3D7_0213400) (UniProt Q7YTF7). The assay is described as follows: inhibition of Plasmodium PK7 catalytic activity – biochemical, TCAMS antimalarial set, Kinase-Glo luminescence (AID 1159587). To be noted: recombinant PfPK7, Kinase-Glo ATP depletion luminescence.
Chain of Protein kinase 7 (PK7), Plasmodium falciparum 3D7 (PF3D7_0213400) (Q7YTF7 1-343): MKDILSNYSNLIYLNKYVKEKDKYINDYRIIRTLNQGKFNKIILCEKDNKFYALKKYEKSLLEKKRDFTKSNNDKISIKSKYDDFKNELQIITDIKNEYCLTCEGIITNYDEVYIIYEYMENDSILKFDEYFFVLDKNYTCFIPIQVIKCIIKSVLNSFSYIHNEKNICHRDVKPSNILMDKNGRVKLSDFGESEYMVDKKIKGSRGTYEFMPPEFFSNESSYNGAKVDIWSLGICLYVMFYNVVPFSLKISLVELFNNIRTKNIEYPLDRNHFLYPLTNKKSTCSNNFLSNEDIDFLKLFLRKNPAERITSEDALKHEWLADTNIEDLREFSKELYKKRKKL
The target of assay [8] is Calcium-dependent protein kinase 4 (Plasmodium falciparum (isolate 3D7)) (UniProt Q8IBS5). The assay is described as follows: PfCDPK4 kinase inhibitors, biochemical, TCAMS library (AID 1159588; cut-off not given, nearly all actives have IC50 up to about 0.91 µM). As to conditions: recombinant PfCDPK4, Kinase-Glo ATP depletion luminescence.
Chain of Calcium-dependent protein kinase 4 (Plasmodium falciparum (isolate 3D7)) (Q8IBS5 whole entry, looked up): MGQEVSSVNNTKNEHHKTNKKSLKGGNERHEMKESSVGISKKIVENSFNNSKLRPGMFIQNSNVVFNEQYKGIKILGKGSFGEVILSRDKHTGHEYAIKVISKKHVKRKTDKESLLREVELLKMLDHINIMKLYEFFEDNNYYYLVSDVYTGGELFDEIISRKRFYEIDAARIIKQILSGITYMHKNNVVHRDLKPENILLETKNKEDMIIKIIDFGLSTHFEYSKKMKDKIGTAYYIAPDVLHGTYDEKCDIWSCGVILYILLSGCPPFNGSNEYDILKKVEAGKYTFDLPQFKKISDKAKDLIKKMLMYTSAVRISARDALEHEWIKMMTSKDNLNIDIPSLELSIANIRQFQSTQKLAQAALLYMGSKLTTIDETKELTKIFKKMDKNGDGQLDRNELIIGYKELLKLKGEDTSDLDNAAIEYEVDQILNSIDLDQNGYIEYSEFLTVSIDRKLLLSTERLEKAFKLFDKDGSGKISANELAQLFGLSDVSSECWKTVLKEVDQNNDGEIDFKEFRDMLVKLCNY

A number with no mark means an inactive call. For some of these results: Entries with a potency or affinity are not part of this list. Active and inactive are the calls of the source. Unless noted, no rule for the calls is given here.

Chain of Calcium-dependent protein kinase 1 (Plasmodium falciparum (isolate 3D7)) (P62344 whole entry, looked up): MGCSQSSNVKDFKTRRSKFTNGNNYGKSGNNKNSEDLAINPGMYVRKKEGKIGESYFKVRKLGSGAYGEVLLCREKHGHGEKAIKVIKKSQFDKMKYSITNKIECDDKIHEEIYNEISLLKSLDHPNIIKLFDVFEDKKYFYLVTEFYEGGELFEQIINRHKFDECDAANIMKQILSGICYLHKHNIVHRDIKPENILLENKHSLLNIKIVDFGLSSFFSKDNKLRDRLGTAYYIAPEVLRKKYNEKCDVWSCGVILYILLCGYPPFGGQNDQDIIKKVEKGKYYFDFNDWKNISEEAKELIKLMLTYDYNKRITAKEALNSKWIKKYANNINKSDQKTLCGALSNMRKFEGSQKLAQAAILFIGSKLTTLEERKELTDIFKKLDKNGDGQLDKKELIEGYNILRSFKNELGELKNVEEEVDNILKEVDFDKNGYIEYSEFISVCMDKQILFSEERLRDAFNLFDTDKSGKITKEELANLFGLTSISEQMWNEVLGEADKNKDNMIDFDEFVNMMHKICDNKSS
Chain of Plasmodium falciparum protein kinase 6 (PK6, PF3D7_1337100) (Q8IDW1 1-305): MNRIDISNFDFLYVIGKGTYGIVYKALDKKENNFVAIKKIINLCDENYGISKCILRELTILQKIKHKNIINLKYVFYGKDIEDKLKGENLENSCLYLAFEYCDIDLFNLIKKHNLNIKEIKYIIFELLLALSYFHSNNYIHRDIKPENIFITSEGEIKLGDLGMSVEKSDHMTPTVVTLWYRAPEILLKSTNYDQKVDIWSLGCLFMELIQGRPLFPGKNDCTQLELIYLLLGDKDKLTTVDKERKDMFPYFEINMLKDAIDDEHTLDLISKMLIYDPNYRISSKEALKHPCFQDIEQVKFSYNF

In the case of `Cc1ccc(C(=O)Nc2ccc(C)c(OC3CCN(Cc4ccco4)C3)c2)cc1` (stereo not given), the growth inhibition in assay [1] is 49%; in assay [4], 90% (active). For the same compound, the inhibition in assay [2] was 10%; in assay [3], 3%. For the same compound, the result in assay [5], in assay [6], in assay [7] and in assay [8] was inactive.

For the compound `CC(CCc1ccccc1)NCC(O)c1cccc(C(F)(F)F)c1` (stereo not given), the growth inhibition in assay [1] is 98% (active); in assay [4], 99% (active). In addition, the inhibition in assay [2] was 18%; in assay [3] it was 4%. For the same compound, the result in assay [5], in assay [6], in assay [7] and in assay [8] was inactive.

Regarding `Cc1cc(NCCC(=O)Nc2ccccc2)nc(NCCOc2ccccc2)n1`, the growth inhibition in assay [1] was 9%; in assay [4], 100% (active). The inhibition in assay [2] is 5%; in assay [3], 0%. In addition, the result in assay [5], in assay [6], in assay [7] and in assay [8] was inactive.

Regarding `Oc1cc(Nc2ccnc3cc(-c4cccc(CN5CCCCC5)c4)ccc23)c(F)cc1Cl`, the growth inhibition in assay [1] and in assay [4] was 101% (active) each time. The results for the inhibition in assay [2] and in assay [3] were 21% and -3%, respectively. Moreover, the outcome in assay [5], in assay [6], in assay [7] and in assay [8] was inactive.

Consider `O=C(NCC1CCC(C(=O)NC2CCCc3ccccc32)CC1)c1ccc(O)c(-c2ccc(Cl)c(Cl)c2)c1` (stereo not given), for which the growth inhibition is 86% (active) in assay [1] and 93% (active) in assay [4]. Besides, the inhibition was -5% in assay [2] and -4% in assay [3]. Also, the outcome in assay [5], in assay [6], in assay [7] and in assay [8] was inactive.

With `COc1ccc(NC(C)C(=O)Nc2ccc(Br)cc2)cc1S(=O)(=O)N1CCCCC1` (stereo not given), the results for the growth inhibition in assay [1] and in assay [4] were 97% (active) and 99% (active), respectively. The inhibition in assay [2] is 2%; in assay [3], -2%. The result in assay [5], in assay [6], in assay [7] and in assay [8] was inactive.

Take `O=C(NCc1cccs1)[C@H](Cc1ccccc1)Nc1ccnc(NCC2CCCCC2)n1`: the growth inhibition was 67% (active) in assay [1] and 83% (active) in assay [4]. The inhibition in assay [2] was 5%; in assay [3], -2%. Further, the outcome in assay [5], in assay [6], in assay [7] and in assay [8] was inactive.

Turning to `O=C(Nc1cccc(CN2CCN(Cc3cccc(O)c3)CC2)c1)c1ccc(Cl)c(Cl)c1`, the growth inhibition in assay [1] was 35%; in assay [4], 100% (active). Besides, the inhibition in assay [2] was 28%; in assay [3], -1%. Besides, the outcome in assay [5], in assay [6], in assay [7] and in assay [8] was inactive.

Turning to `CN1CCN(CCCN(Cc2cccc(-c3cccc(CNC4CCCC4)c3)c2)C(=O)/C=C/c2ccccc2)CC1`, the results for the growth inhibition in assay [1] and in assay [4] were 99% (active) and 101% (active), respectively. Further, the inhibition in assay [2] was 84% (active); in assay [3], -5%. The outcome in assay [5], in assay [6], in assay [7] and in assay [8] was inactive.

For `CCOc1ccc2c(NN=Cc3ccccc3F)cc(C)nc2c1`, the growth inhibition in assay [1] is 77% (active); in assay [4], 101% (active). Besides, the figures for the inhibition in assay [2] and in assay [3] were -1% and -5%, respectively. The outcome in assay [5], in assay [6], in assay [7] and in assay [8] was inactive.

Consider `O=C(CCc1cnc[nH]1)Nc1ccc(-c2ccc(-c3nc4ccc(F)cc4[nH]3)cc2)cc1`, for which the growth inhibition in assay [1] is 58% (active); in assay [4], 99% (active). The inhibition in assay [2] is 26%; in assay [3], -1%. Besides, the result in assay [5], in assay [6], in assay [7] and in assay [8] was inactive.

Take `Cc1cccc2[nH]c(-c3ccc(-c4ccc(CN5CCN(c6ccc(C#N)cn6)CC5)cc4)s3)nc12`: the growth inhibition was 44% in assay [1] and 98% (active) in assay [4]. For the same compound, the inhibition in assay [2] was 10%; in assay [3], 2%. In addition, the outcome in assay [5], in assay [6], in assay [7] and in assay [8] was inactive.

As for `O=C(NCCCCCN1CCC(c2c[nH]c3ccccc23)CC1)c1ccc(Cl)c(Cl)c1`, the growth inhibition is 10% in assay [1] and 85% (active) in assay [4]. For the same compound, the inhibition in assay [2] is 48%; in assay [3] it was -2%. Moreover, the result in assay [5], in assay [6], in assay [7] and in assay [8] was inactive.

Take `O=C(c1cccs1)N(Cc1cccc(-c2ccc(CNCCc3ccccc3)cc2)c1)C1CCN(Cc2ccccc2)CC1`: the growth inhibition was 76% (active) in assay [1] and 95% (active) in assay [4]. In addition, the inhibition was 3% in assay [2] and -3% in assay [3]. Further, the outcome in assay [5], in assay [6], in assay [7] and in assay [8] was inactive.

Regarding `COc1ccc(-c2cc(Nc3nc(-c4cccc(Cl)c4)nc4ccccc34)ccn2)cc1`, the growth inhibition is 17% in assay [1] and 100% (active) in assay [4]. The inhibition in assay [2] was 3%; in assay [3] it was -2%. Moreover, the outcome in assay [5], in assay [6], in assay [7] and in assay [8] was inactive.

`Clc1ccc(-c2cc(-c3csc(NCCN4CCCCC4)n3)on2)cc1`: the growth inhibition in assay [1] is 30%; in assay [4], 91% (active). Moreover, the inhibition in assay [2] was 81% (active); in assay [3], -9%. For the same compound, the result in assay [5], in assay [6], in assay [7] and in assay [8] was inactive.

On to `COc1ccc(-c2nc3c4cc(I)ccc4c4ccccc4c3[nH]2)cc1`, for which the growth inhibition is 16% in assay [1] and 96% (active) in assay [4]. Besides, the inhibition is 4% in assay [2] and -3% in assay [3]. Besides, the outcome in assay [5], in assay [6], in assay [7] and in assay [8] was inactive.

For the compound `COc1ccc2nccc([C@@H](O)CN3CCC(NCc4ccc5c(c4)NC(=O)CO5)CC3)c2c1`, the results for the growth inhibition in assay [1] and in assay [4] were 6% and 99% (active), respectively. The results for the inhibition in assay [2] and in assay [3] were 1% and 5%, respectively. Further, the result in assay [5], in assay [6], in assay [7] and in assay [8] was inactive.

In the case of `CC1(C)N=C(N)N=C(N)N1OCc1cc(Cl)c(Cl)cc1CON1C(N)=NC(N)=NC1(C)C`, the growth inhibition in assay [1] is 100% (active); in assay [4], 98% (active). The figures for the inhibition in assay [2] and in assay [3] were 36% and 4%, respectively. The result in assay [5], in assay [6], in assay [7] and in assay [8] was inactive.

Take `O=C(Nc1cccc(C(F)(F)F)c1)c1ccc(S(=O)(=O)NC2CCN(CC3CCCCC3)C2)cc1` (stereo not given): the growth inhibition in assay [1] is -3%; in assay [4] it was 92% (active). In addition, the inhibition was 16% in assay [2] and -4% in assay [3]. Besides, the result in assay [5], in assay [6], in assay [7] and in assay [8] was inactive.

One may read the inhibition as the relative decrease from the control value, in per cent.
